{"source": "the supplement of paper PMC8728848", "binders": {"B1": {"name": "Protein L(B1-B4) (Finegoldia magna), Q51912 (protein)", "chain": "KEETPETPETDSEEEVTIKANLIFANGSTQTAEFKGTFEKATSEAYAYADTLKKDNGEYTVDVADKGYTLNIKFAGKEKTPEEPKEEVTIKANLIYADGKTQTAEFKGTFEEATAEAYRYADALKKDNGEYTVDVADKGYTLNIKFAGKEKTPEEPKEEVTIKANLIYADGKTQTAEFKGTFEEATAEAYRYADLLAKENGKYTVDVADKGYTLNIKFAGKEKTPEEPKEEVTIKANLIYADGKTQTAEFKGTFAEATAEAYRYADLLAKENGKYTADLEDGGYTINIRFAG"}}, "assay_in_all_cases": "glycan array binding signal (z-score within array); higher = stronger binding", "conditions_in_all_cases": "glycan notation: IUPAC condensed, linker removed", "key": {"[1]": {"target": "GalNAc(b1-4)GlcNAc(b1-2)Man(a1-3)[GalNAc(b1-4)GlcNAc(b1-2)Man(a1-6)]Man(b1-4)GlcNAc(b1-4)GlcNAc", "procedure,_shortened": "(§1)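 Columns mapping to the same glycan were averaged after glycan names were converted to IUPAC-condensed notation. The data come from 3228 arrays in the Consortium for Functional Glycomics database, limited to those with an available protein sequence. Binding is reported as a within-array Z-score averaged across arrays of one protein sequence and across linkers.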"}, "GlcA(b1-3)GlcNAc": {"target": "GlcA(b1-3)GlcNAc", "procedure,_shortened": "as §1"}, "[2]": {"target": "GlcNAc(b1-3)Gal(b1-4)GlcNAc(b1-3)Gal(b1-4)GlcNAc(b1-2)Man(a1-3)[GlcNAc(b1-3)Gal(b1-4)GlcNAc(b1-3)Gal(b1-4)GlcNAc(b1-2)Man(a1-6)]Man(b1-4)GlcNAc(b1-4)[Fuc(a1-6)]GlcNAc", "procedure,_shortened": "as §1"}, "[3]": {"target": "GlcNAc(b1-3)Gal(b1-4)GlcNAc(b1-3)Gal(b1-4)GlcNAc(b1-3)Gal(b1-4)GlcNAc(b1-2)Man(a1-3)[GlcNAc(b1-3)Gal(b1-4)GlcNAc(b1-3)Gal(b1-4)GlcNAc(b1-3)Gal(b1-4)GlcNAc(b1-2)Man(a1-6)]Man(b1-4)GlcNAc(b1-4)GlcNAc", "procedure,_shortened": "as §1"}, "[4]": {"target": "GlcNAc6S(b1-3)Gal(b1-4)GlcNAc", "procedure,_shortened": "as §1"}, "[5]": {"target": "Man(a1-3)[Man(a1-6)]Man(a1-6)[Man(a1-2)Man(a1-3)]Man(b1-4)GlcNAc(b1-4)GlcNAc", "procedure,_shortened": "as §1"}, "Man(a1-6)Man": {"target": "Man(a1-6)Man", "procedure,_shortened": "as §1"}, "[6]": {"target": "Neu5Ac(a2-3)Gal(b1-4)GlcNAc(b1-2)Man(a1-3)[Neu5Ac(a2-6)Gal(b1-4)GlcNAc(b1-2)Man(a1-6)]Man(b1-4)GlcNAc(b1-4)GlcNAc", "procedure,_shortened": "as §1"}, "[7]": {"target": "Neu5Ac(a2-3)Gal(b1-4)GlcNAc(b1-2)[Neu5Ac(a2-3)Gal(b1-4)GlcNAc(b1-4)]Man(a1-3)[GlcNAc(b1-4)][Neu5Ac(a2-3)Gal(b1-4)GlcNAc(b1-2)[Neu5Ac(a2-3)Gal(b1-4)GlcNAc(b1-6)]Man(a1-6)]Man(b1-4)GlcNAc(b1-4)GlcNAc", "procedure,_shortened": "as §1"}, "[8]": {"target": "Neu5Ac(a2-3)Gal(b1-4)GlcNAc(b1-3)Gal(b1-4)GlcNAc(b1-3)Gal(b1-4)GlcNAc", "procedure,_shortened": "as §1"}, "[9]": {"target": "Neu5Ac(a2-3)Gal(b1-4)GlcNAc(b1-3)Gal(b1-4)[Fuc(a1-3)]GlcNAc", "procedure,_shortened": "as §1"}, "[10]": {"target": "Neu5Ac(a2-3)Gal(b1-4)GlcNAc6S", "procedure,_shortened": "as §1"}, "[11]": {"target": "Neu5Ac(a2-3)[GalNAc(b1-4)]Gal(b1-4)GlcNAc(b1-3)GalNAc", "procedure,_shortened": "as §1"}, "[12]": {"target": "Neu5Ac(a2-6)Gal(b1-4)GlcNAc(b1-3)Gal(b1-4)GlcNAc(b1-3)Gal(b1-4)GlcNAc(b1-2)Man(a1-3)[Neu5Ac(a2-6)Gal(b1-4)GlcNAc(b1-3)Gal(b1-4)GlcNAc(b1-3)Gal(b1-4)GlcNAc(b1-2)Man(a1-6)]GalNAc", "procedure,_shortened": "as §1"}, "[13]": {"target": "Neu5Ac(a2-6)Gal(b1-4)GlcNAc(b1-3)Gal(b1-4)GlcNAc(b1-3)[Neu5Ac(a2-6)Gal(b1-4)GlcNAc(b1-3)Gal(b1-4)GlcNAc(b1-6)]GalNAc", "procedure,_shortened": "as §1"}, "[14]": {"target": "Neu5Ac(a2-6)Gal(b1-4)GlcNAc(b1-6)GalNAc", "procedure,_shortened": "as §1"}, "[15]": {"target": "Neu5Ac(a2-6)Gal(b1-4)GlcNAc(b1-6)[Gal(b1-3)GlcNAc(b1-3)]Gal(b1-4)Glc", "procedure,_shortened": "as §1"}, "[16]": {"target": "Neu5Ac(a2-8)Neu5Ac(a2-3)Gal(b1-4)Glc", "procedure,_shortened": "as §1"}, "[17]": {"target": "Neu5Ac(a2-8)Neu5Ac(a2-8)Neu5Ac(a2-3)Gal(b1-4)Glc", "procedure,_shortened": "as §1"}, "[18]": {"target": "Neu5Ac9Ac(a2-3)Gal(b1-4)GlcNAc", "procedure,_shortened": "as §1"}, "[19]": {"target": "Neu5Gc(a2-8)Neu5Gc(a2-3)Gal(b1-4)GlcNAc", "procedure,_shortened": "as §1"}}, "note": "This is one part of a sample in which the strongest signals are shown more often than they occur.", "data": [{"binder": "B1", "values": [{"measurement": "glycan array binding signal (z-score)", "setting": "[1]", "result": 1.49}, {"measurement": "glycan array binding signal (z-score)", "setting": "GlcA(b1-3)GlcNAc", "result": -0.785}, {"measurement": "glycan array binding signal (z-score)", "setting": "[2]", "result": 3.07}, {"measurement": "glycan array binding signal (z-score)", "setting": "[3]", "result": 1.06}, {"measurement": "glycan array binding signal (z-score)", "setting": "[4]", "result": -0.336}, {"measurement": "glycan array binding signal (z-score)", "setting": "[5]", "result": 2.94}, {"measurement": "glycan array binding signal (z-score)", "setting": "Man(a1-6)Man", "result": -0.159}, {"measurement": "glycan array binding signal (z-score)", "setting": "[6]", "result": -1.02}, {"measurement": "glycan array binding signal (z-score)", "setting": "[7]", "result": -0.913}, {"measurement": "glycan array binding signal (z-score)", "setting": "[8]", "result": -1.05}, {"measurement": "glycan array binding signal (z-score)", "setting": "[9]", "result": -0.359}, {"measurement": "glycan array binding signal (z-score)", "setting": "[10]", "result": -0.92}, {"measurement": "glycan array binding signal (z-score)", "setting": "[11]", "result": 0.809}, {"measurement": "glycan array binding signal (z-score)", "setting": "[12]", "result": 3.91}, {"measurement": "glycan array binding signal (z-score)", "setting": "[13]", "result": 2.86}, {"measurement": "glycan array binding signal (z-score)", "setting": "[14]", "result": 3.08}, {"measurement": "glycan array binding signal (z-score)", "setting": "[15]", "result": -0.606}, {"measurement": "glycan array binding signal (z-score)", "setting": "[16]", "result": -1.15}, {"measurement": "glycan array binding signal (z-score)", "setting": "[17]", "result": 0.487}, {"measurement": "glycan array binding signal (z-score)", "setting": "[18]", "result": 0.223}, {"measurement": "glycan array binding signal (z-score)", "setting": "[19]", "result": -1.03}]}]}
